Screening results deposited in PubChem by Corson Lab, School of Medicine, Indiana University.
Shown is part of a subset that was picked to be rich in hits.
FECH block = inhibitors of human ferrochelatase, primary screen, biochemical, purified FECH, Ni-mesoporphyrin absorbance. Ni-mesoporphyrin absorbance 550 nm. calls only at 10 µM (by protocol). AID 1671448, 2021. 20,000 compounds, 3.3% hits;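 active = enzyme reaction rate more than 3 SD below the solvent-only control wells on the same plate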;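 also: lower slope than DMSO wells means FECH inhibition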
Target sequence (P22830 whole entry, looked up): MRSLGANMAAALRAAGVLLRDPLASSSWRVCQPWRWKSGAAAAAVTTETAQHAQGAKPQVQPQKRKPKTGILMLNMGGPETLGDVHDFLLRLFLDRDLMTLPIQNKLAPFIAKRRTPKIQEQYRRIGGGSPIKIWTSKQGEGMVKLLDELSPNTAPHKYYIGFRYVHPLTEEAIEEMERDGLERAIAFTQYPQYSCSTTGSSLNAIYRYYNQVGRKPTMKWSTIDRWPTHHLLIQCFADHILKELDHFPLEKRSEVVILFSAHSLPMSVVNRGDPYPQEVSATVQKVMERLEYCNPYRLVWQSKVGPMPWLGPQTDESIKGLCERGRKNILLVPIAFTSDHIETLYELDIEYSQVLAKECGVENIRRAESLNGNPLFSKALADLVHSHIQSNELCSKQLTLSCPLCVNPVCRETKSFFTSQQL
The depositor's hits bear a star; i = inactive; + = active, no number.

SMILES	FECH block
Cc1cc(C)n2nc(CN(C(=O)c3ccccc3C)c3cccc(Cl)c3)nc2n1	i
Cc1nonc1CN(C)c1ncnc2sc3c(c12)CCNC3	i
Cc1nnnn1-c1cccc(-c2n[nH]c(Cc3ccccc3)n2)c1	i
O=C(CSc1cc(N2CCCCC2)ncn1)Nc1ccc2c(c1)OCCO2	i
COc1ccccc1CNc1ncnc2oc3c(c12)CCCC3	i
O=C(c1ccccc1)N1CCC(NCc2cnn(Cc3ccccc3)c2)CC1	i
Cc1ccc(CN2CCCN(CC(=O)NCc3ccccc3)S2(=O)=O)cc1	+
CCC(=O)Nc1ccccc1-c1nnc(SC(CC)C(=O)Nc2cccc(C(C)=O)c2)[nH]c1=O (stereo unspecified)	i
CCOc1ccc(NC(=O)CN2CCCN(Cc3cccc(C)c3)S2(=O)=O)cc1	+
O=C(CN1CCCN(Cc2cccc(Cl)c2)S1(=O)=O)Nc1cccc(Br)c1	i
Cn1c(=O)n(CCOc2ccccc2)c(=O)c2cnc(-c3cccs3)nc21	+
Cc1ccc(CNC(=O)CN2CCCN(Cc3cccc(C)c3)S2(=O)=O)cc1	i
CCn1c(C2CCCN(Cc3coc(-c4ccccc4)n3)C2)nn(C)c1=O (stereo unspecified)	i
Cc1cc(C)n2nc(CN(C(=O)c3ccc(F)cc3)c3ccc(Cl)cc3)nc2n1	i
CCCN1CCC(Cc2noc(-c3cccnc3OC)n2)CC1	i
Cc1ccccc1C1=CCN(c2ncc(NS(=O)(=O)c3ccc(F)c(F)c3)cc2C(=O)O)CC1	i
COc1ccc(NC(=O)CN2CCN(Cc3ccc(F)cc3Cl)S2(=O)=O)cc1Cl	+
CCc1ccc2c(c1)-c1ccccc1S(=O)(=O)N2CC(=O)NCc1cccnc1	+
Cc1ccc(-c2nc(CSc3nc(C)cc(=O)[nH]3)c(C)o2)cc1	i
CCc1ccccc1NC(=O)C(=O)N1CCN(C)C2(CCN(C)CC2)C1	i
Cc1ccc(-c2cc(Nc3cc(C)ccc3O)nc(C)n2)cc1	i
Cc1cccc(-c2ccc(N3CCC(C(=O)NC4CC4)CC3)nn2)c1	i
CCOc1ccccc1NCc1cc(=O)n2[nH]c(NCc3ccccc3)nc2n1	i
O=C(Nc1ccc(Br)cc1F)N1CCC(n2cnc3cccnc32)CC1	+
COc1ccc(NCc2nc3nc4c(c(=O)n3[nH]2)CCC4)c(OC)c1	i
SMILES	FECH block
c1nc(C2CCNCC2)cc(N2CC3CC4CC2C[C@@H](C4)C3)n1	i
CCCc1cc(Sc2ccc(NC(=O)Nc3ccc4c(c3)OCCO4)cc2)n2ncnc2n1	i
COc1ccc(C(=O)Nc2cc(C)nn2-c2ncnc3c2cnn3-c2ccccc2)cc1OC	i
CC(C)(NC(=O)c1cccs1)C(=O)NCC(c1ccc(F)cc1)N1CCCC1 (stereo unspecified)	i
CCC(=O)Nc1ccccc1-c1nnc(SCC(=O)Nc2ccc(C(=O)OC)cc2)[nH]c1=O	i
CCC1=C(c2ccc(OC)cc2)S(=O)(=O)N(CC(=O)Nc2ccc(F)cc2F)C1=O	i
CCCc1cc(Sc2ccc(NC(=O)c3cccc(F)c3)cc2)n2ncnc2n1	+
CCN(C)C(=O)c1ccc(N2CCC(c3[nH]ncc3-c3ccccc3)CC2)nc1	i
COc1cccc(NC(=O)Nc2c(C)nc3nc(C)[nH]n3c2=O)c1	i
C=CCC(O)(CC=C)CN1CC(C(=O)O)CC1=O (stereo unspecified)	i
CCOC(=O)CCc1c(C)nc2nc(CNc3cccc(Cl)c3)[nH]n2c1=O	+
CCc1ccc(NC(=O)N2CCN(c3cc(-c4ccc(OC)cc4)ncn3)CC2)cc1	i
CCc1c(C)nc2ncnn2c1Sc1ccc(NC(=O)c2ccccc2Br)cc1	i
COc1ccccc1C(=O)Oc1ccc(Nc2cc(C)nc3nc(-c4cccnc4)nn23)cc1	i
COc1ccccc1N(Cc1nc2nc(C)cc(C)n2n1)S(=O)(=O)c1ccc(C)cc1	i
CCn1nc(-c2ccccc2)c(-c2ccccc2)c(C(=O)Nc2ccc(S(N)(=O)=O)cc2)c1=O	+
CC(C)c1ccc(CN2CCCC(O)(CN(C)Cc3ccoc3)C2=O)cc1 (stereo unspecified)	i
O=C(CN1CCN(Cc2ccccc2F)S1(=O)=O)Nc1ccc(Cl)cc1F	i
O=S(=O)(c1ccc2c(c1)CCCC2)N1CCC(n2c(C(F)(F)F)nc3cccnc32)CC1	i
Cc1ccc(N(Cc2nc3nc(C)cc(C)n3n2)C(=O)c2ccccc2Cl)cc1	i
Cc1cc(NC(=O)c2ccc(C(C)(C)C)cc2)n(-c2ncnc3c2cnn3-c2cccc(C)c2C)n1	i
CCCN(c1nc2nc(C)cc(C)n2n1)S(=O)(=O)c1ccc(C)cc1	+
O=C(Nc1nc2n(n1)C(c1ccccc1Cl)C=C(c1ccc(Cl)cc1)N2)c1ccc(F)cc1 (stereo unspecified)	i
CCN1CCc2c(sc(NC(=O)c3cccc(C(F)(F)F)c3)c2C(=O)OC)C1	i
Cc1cc(N2CCCCC2)nc(N2CCN(S(=O)(=O)c3ccc(C)c(C)c3)CC2)n1	i
SMILES	FECH block
COC(=O)c1cc2ccsc2n1C(C)C(=O)Nc1ccc(F)cc1 (stereo unspecified)	i
CCOC(=O)CCc1c(C)nc2nc(CNc3ccc(C)c(Cl)c3)[nH]n2c1=O	+
CN(Cc1ccoc1)C(=O)c1cccc(NCc2cccs2)c1	i
O=C(Nc1nc2n(n1)C(c1ccc(Cl)cc1)C=C(c1ccccc1)N2)c1ccc(F)cc1 (stereo unspecified)	i
CCc1nc2nc(C)[nH]n2c(=O)c1NC(=O)Nc1ccccc1F	i
COc1cc(Cl)cc2c1OC=CC(C(=O)Nc1ccc(S(N)(=O)=O)cc1)=C2	+
CCOC(=O)c1ccc(NC(=O)CN2CCN(Cc3ccc(F)cc3Cl)S2(=O)=O)cc1	i
CC(C)(C)NC(=O)c1ccccc1NC(=O)CN1c2ccc(F)cc2-c2ccccc2S1(=O)=O	i
Cc1ccc(NC(=O)c2ccccc2C)cc1OCc1cc(=O)n2cccc(C)c2n1	i
O=C(CN1CCCN(Cc2ccccc2Cl)S1(=O)=O)Nc1cccc(Br)c1	i
COc1cccc(Cn2c(CNS(=O)(=O)c3ccc(C(C)C)cc3)nc3cccnc32)c1	i
CCOc1ccc(S(=O)(=O)N2CCN(c3nc(C)cc(N4CCCC4)n3)CC2)cc1	i
CCCNCc1cc(=O)n2[nH]c(NCc3ccc(OC)cc3)nc2n1	+
CC(=O)N1c2ccc(S(=O)(=O)N3CCOCC3)cc2CC1C(=O)N1CCOCC1 (stereo unspecified)	i
COc1cccc(OCC(=O)Nc2cc(C)nn2-c2ncnc3c2cnn3-c2cccc(C)c2C)c1	i
CCOC(=O)c1cc2ccsc2n1CC(=O)N(CC)c1cccc(C)c1	i
COc1ccc(C(=O)Nc2ccccc2Sc2c(C)c(C)nc3ncnn23)cc1	+
O=C(NC1CCCCNC1=O)c1nc[nH]c1C(=O)NCc1ccccn1 (stereo unspecified)	i
Cn1cnc(-c2ccccc2)c1-c1cccc2cnccc12	i
COC(=O)c1ccc(CN2CC(=O)N3CSCC3C2=O)cc1 (stereo unspecified)	i
Cc1cc(C2CCC2)nc(N(C)Cc2cc(-c3ccccn3)no2)n1	i
c1ccc(C(c2ccccc2)c2n[nH]c3c2CN(CC2CCCO2)CC3)cc1 (stereo unspecified)	i
CCc1ccc(NC(=O)CN2CCCN(Cc3ccc(Cl)cc3)S2(=O)=O)cc1	i
C=CCN(C(=O)c1cnn(CCC)c1C)C1CCS(=O)(=O)C1 (stereo unspecified)	i
O=C(CN1CCCN(Cc2ccccc2Cl)S1(=O)=O)Nc1ccc(F)c(Cl)c1	+
Cc1cc(C)n2nc(CN(C(=O)c3ccc(C(C)(C)C)cc3)c3cccc(Cl)c3)nc2n1	i
COCCNc1nc(Nc2ccc(OC)cc2)c2cnn(-c3ccccc3)c2n1	i
Cc1ccc(CN2CCCN(CC(=O)Nc3ccccc3)S2(=O)=O)cc1	i
Cc1cc(C)n2nc(N(Cc3ccccc3C)S(=O)(=O)c3ccccc3)nc2n1	i
